{"source": "the supplement of paper PMC9177965"}
{"system": "HT29 sg-Ctrl (RNF43 wildtype)", "assay": "cell viability activity relative to DMSO (negative = inhibition); higher = more viable cells (less growth inhibition)", "conditions": "5 µM; 96 h", "method": "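Broad Repurposing Library primary screen at a single dose of 5 uM. HT29 sg-Ctrl and HT29 RNF43 G659fs CRISPR-edited isogenic cells were seeded at 2500 cells/well in 384-well plates in duplicate and treated for 96 h. Viability was read by CellTiter-Glo and reported as % activity relative to DMSO, with MG132 as the positive control (negative = growth inhibition).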", "units": {"cell viability activity": "%"}}
{"molecule": "Cc1ccc(C(=O)N(CCCN)[C@@H](c2oc3cc(Cl)ccc3c(=O)c2Cc2ccccc2)C(C)C)cc1", "cell viability activity": -78.3}
{"molecule": "CC[C@@H]1C(=O)N(C)c2cnc(Nc3ccc(C(=O)NC4CCN(C)CC4)cc3OC)nc2N1C1CCCC1", "cell viability activity": -90.4}
{"molecule": "Cc1cc(C(=O)NOCCO)c(Nc2ccc(I)cc2F)n(C)c1=O", "cell viability activity": -88.5}
{"molecule": "CC(C)C[C@H](NC(=O)CNC(=O)c1cc(Cl)ccc1Cl)B(O)O", "cell viability activity": -89.7}
{"molecule": "C=CC(=O)Nc1cccc(Sc2nc(Nc3ccc(N4CCN(C)CC4)cc3)ncc2Cl)c1", "cell viability activity": -42.7}
{"molecule": "Cc1ccc2c(Br)cc(Br)c(OC(=O)c3ccccc3)c2n1", "cell viability activity": -34.5}
{"molecule": "CN(C)C(=S)SC(=S)N(C)C", "cell viability activity": -29.9}
{"molecule": "CC(C)CC(=O)Nc1n[nH]c2c1CN(C(=O)C1CCN(C)CC1)C2(C)C", "cell viability activity": -61.4}
{"molecule": "CC1NC(=O)C(N)CNC(=O)C(C2CCN=C(N)N2)NC(=O)/C(=C\\NC(N)=O)NC(=O)C(CNC(=O)CC(N)CCCN)NC1=O", "note": "(stereo not drawn)", "cell viability activity": 0.515}
{"molecule": "C[C@]12CC[C@@H]3c4ccc(O)cc4C[C@@H](CCCCCCCCC[S+]([O-])CCCC(F)(F)C(F)(F)F)[C@H]3[C@@H]1CC[C@@H]2O", "note": "(stereo partly drawn)", "cell viability activity": -38.5}
{"molecule": "N#Cc1ccncn1", "cell viability activity": -18.3}
{"molecule": "Cc1cc(I)ccc1Nc1c(C(=O)NOCC2CC2)cc(F)c(F)c1F", "cell viability activity": -71.6}
{"molecule": "COc1cc(C(=O)N2CCC(N3CCN(C)CC3)CC2)ccc1Nc1ncc2c(n1)N(C)c1ccccc1C(=O)N2C", "cell viability activity": -57.3}
{"molecule": "Cc1ccc(C(=O)Nc2ccc(Oc3cc4cnn(C)c4cc3-c3cn[nH]c3)c(F)c2)c(=O)n1-c1ccc(F)cc1", "cell viability activity": -29}
{"molecule": "Cn1cc(CNCC2CCN(c3ncc(C(=O)NO)cn3)CC2)c2ccccc21", "cell viability activity": -92.8}
{"molecule": "C/C=C1\\NC(=O)[C@H]2CSSCC/C=C/[C@H](CC(=O)N[C@H](C(C)C)C(=O)N2)OC(=O)[C@H](C(C)C)NC1=O", "cell viability activity": -77.3}
{"molecule": "O=C(O)c1ccc(-n2nc(-c3ccccc3O)nc2-c2ccccc2O)cc1", "cell viability activity": -27.1}
{"molecule": "Nc1nc(=O)n([C@H]2C[C@H](O)[C@@H](CO)O2)cc1F", "cell viability activity": -71}
{"molecule": "C/C(=C\\c1csc(C)n1)[C@@H]1C[C@@H]2O[C@]2(C)CCC[C@H](C)[C@H](O)[C@@H](C)C(=O)C(C)(C)[C@@H](O)CC(=O)N1", "cell viability activity": -38.1}
{"molecule": "COc1cc(Nc2c(C#N)cnc3cc(OCCCN4CCN(C)CC4)c(OC)cc23)c(Cl)cc1Cl", "cell viability activity": -97.9}
{"molecule": "N#CC1(c2ccc(NC(=O)c3cccnc3NCc3ccncc3)cc2)CCCC1", "cell viability activity": -22.7}
{"molecule": "CN(Cc1cnc2nc(N)nc(N)c2n1)c1ccc(C(=O)N[C@@H](CCC(=O)O)C(=O)O)cc1", "cell viability activity": -66}
{"molecule": "C[C@@H](NCCCc1cccc(C(F)(F)F)c1)c1cccc2ccccc12", "cell viability activity": -41.7}
{"molecule": "CCN(CC)CCNC(=O)c1ccc(NC(C)=O)cc1", "cell viability activity": -3.92}
{"molecule": "Cc1ccc(C(=O)Nc2ccc(CN3CCN(C)CC3)c(C(F)(F)F)c2)cc1C#Cc1cnc2cccnn12", "cell viability activity": -78.4}
{"molecule": "CCc1nc(C(N)=O)c(Nc2ccc(N3CCC(N4CCN(C)CC4)CC3)c(OC)c2)nc1NC1CCOCC1", "cell viability activity": -61.8}
{"molecule": "CC(NCCC(c1ccccc1)c1ccccc1)c1ccccc1", "note": "(stereo not drawn)", "cell viability activity": -69.7}
{"molecule": "COC(=O)N[C@@H](C)CNc1nccc(-c2cn(C(C)C)nc2-c2cc(Cl)cc(NS(C)(=O)=O)c2F)n1", "cell viability activity": -72.4}
{"molecule": "CCCCCCCCc1ccc(CCC(N)(CO)CO)cc1", "cell viability activity": -94.1}
{"molecule": "COc1cc2ncnc(Nc3ccc(F)c(Cl)c3)c2cc1NC(=O)/C=C/CN1CCCCC1", "cell viability activity": -77.9}
{"molecule": "NC(=NC1C2CC3CC(C2)CC1C3)Nc1ccc(I)cc1", "note": "(stereo not drawn)", "cell viability activity": -69.8}
{"molecule": "COc1ccc2[nH]c(C(=O)c3ccccc3)cc2c1", "cell viability activity": -55.7}
{"molecule": "Cc1cc(Nc2nc(N[C@@H](C)c3ccc(F)cc3)c(C#N)cc2F)n[nH]1", "cell viability activity": -56.7}
{"molecule": "C#CCC(Cc1cnc2nc(N)nc(N)c2n1)c1ccc(C(=O)N[C@@H](CCC(=O)O)C(=O)O)cc1", "note": "(stereo partly drawn)", "cell viability activity": -61.7}
{"molecule": "O=C1NC(=O)[C@@H](c2cn3c4c(cccc24)CCC3)[C@@H]1c1c[nH]c2ccccc12", "cell viability activity": -61.7}
{"molecule": "C=C1C(=O)CC2CC3OC3(C)CCC3OC3(C)C[C@H](OC(C)=O)C1C2(C)C", "note": "(stereo partly drawn)", "cell viability activity": -25.5}
{"molecule": "CC(=O)c1cnc2ccc(-c3cc(Cl)c(O)c(Cl)c3)nc2c1N[C@H]1CC[C@H](CN(C)C)CC1", "cell viability activity": -91.1}
{"molecule": "Cc1nc(=O)c2cc(CN(C)c3ccc(C(=O)N[C@@H](CCC(=O)O)C(=O)O)s3)ccc2[nH]1", "cell viability activity": -60.9}
